In PubChem BioAssay (NCI):
The panel holds about 79,000 compounds, 15% with a hit somewhere; the sample as a whole holds those more often. Active and inactive are the calls of the source. No stated cut-off is given here; in the data, active means growth inhibition above about 70%; inactive means the rest.

Experiments:
[1] = NCI Yeast Anticancer Drug Screen. Data for the rad50 strain (AID 155);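 further: 0% = growth of vehicle-only cultures of the same strain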; settings: S. cerevisiae rad50 strain growth inhibition, active compounds read high
Procedure, shortened: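 Relative growth inhibition (compound vs vehicle) was measured in yeast with a defined repair-gene alteration.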

[2] = NCI Yeast Anticancer Drug Screen. Data for the mec2-1 strain (AID 157); settings: S. cerevisiae mec2-1 strain, active compounds read high
Procedure, shortened: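 Readout is yeast growth inhibition, normalised to vehicle-treated controls, in the mec2-1 strain exposed to compound.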

[3] = NCI Yeast Anticancer Drug Screen. Data for the sgs1 mgt1 strain (AID 161);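 further: 0% = growth of cultures given vehicle only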; settings: S. cerevisiae sgs1 mgt1 strain, active compounds read high
Procedure, shortened: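 Compounds are added to genetically altered yeast, and growth is compared with cultures given vehicle alone to give percent inhibition.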

[4] = NCI Yeast Anticancer Drug Screen. Data for the cln2 rad14 strain (AID 165);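 further: 0% = growth equal to vehicle treated cultures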; settings: S. cerevisiae cln2 rad14 strain, active compounds read high
Procedure, shortened: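 Relative to vehicle controls, growth inhibition of compound-treated cln2 rad14 yeast was recorded.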

[5] = NCI Yeast Anticancer Drug Screen. Data for the bub3 strain (AID 167); settings: S. cerevisiae bub3 mutant strain, active compounds read high
Procedure, shortened: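 Screening used yeast with an engineered genetic alteration affecting cell cycle control. Compound-exposed cultures were compared with vehicle cultures, and reduced growth was taken as inhibition.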

[6] = NCI Yeast Anticancer Drug Screen. Data for the mlh1 rad18 strain (AID 175); settings: S. cerevisiae mlh1 rad18 strain growth inhibition, active compounds read high
Procedure, shortened: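 Test agents were incubated with a yeast strain of defined genotype (DNA damage repair defect). Inhibition of growth was derived by comparison with vehicle-exposed cultures.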

[7] = at 5.0 µM (retest, dose inferred, filed as 0.5)
[8] = at 50.0 µM (retest, dose inferred, filed as 5.0)

Measured: growth inhibition

Cc1c2ccccc2c(=O)n2c(-c3ccccn3)cccc12
active: [3]; at 50.0 µM 77.8%
inactive: [1]; [7] -47% | [1]; [8] -14% | [1]; at 50.0 µM 46.8% | [2]; [7] -20% | [2]; [8] -16% | [2]; at 50.0 µM -1.2% | [3]; [7] 7% | [3]; [8] -3% | [4]; [7] 8% | [4]; [8] 26% | [4]; at 50.0 µM 33.1% | [5]; [7] -26% | [5]; [8] -17% | [5]; at 50.0 µM 30.8% | [6]; [7] -43% | [6]; [8] 31% | [6]; at 50.0 µM -6.4%

CC(C)Cc1cc(O)cc2ccccc12
active: [1]; [8] 98% | [1]; at 50.0 µM 98.9% | [2]; [8] 99% | [2]; at 50.0 µM 99.2% | [3]; [8] 98% | [3]; at 50.0 µM 98.5% | [4]; [8] 97% | [4]; at 50.0 µM 98.4% | [5]; [8] 99% | [5]; at 50.0 µM 98.5% | [6]; [8] 98% | [6]; at 50.0 µM 98.8%
inactive: [1]; [7] 4% | [2]; [7] 5% | [3]; [7] 3% | [4]; [7] 2% | [5]; [7] 5% | [6]; [7] 0%

C[C@]12C/C(=C/C(F)(F)F)C(=O)C[C@@H]1CC[C@@H]1[C@@H]2CC[C@]2(C)[C@@H](C(=O)O)CC[C@@H]12
inactive: [1]; [7] 32% | [1]; at 50.0 µM 31.5% | [2]; at 50.0 µM 39.4% | [4]; [7] 24% | [4]; at 50.0 µM 55.7% | [5]; at 50.0 µM 26.1% | [6]; at 50.0 µM 48.4%
active: [1]; [8] 91% | [2]; [7] 92% | [2]; [8] 97% | [3]; [7] 87% | [3]; [8] 95% | [3]; at 50.0 µM 72.1% | [4]; [8] 87% | [5]; [7] 89% | [5]; [8] 95% | [6]; [7] 93% | [6]; [8] 96%

CC(C)C(Cl)CC/C(CBr)=C(\Cl)CCl (stereo not given)
active: [1]; [8] 89% | [1]; at 50.0 µM 75% | [2]; [8] 92% | [2]; at 50.0 µM 80.8% | [3]; [8] 99% | [3]; at 50.0 µM 92.4% | [4]; [8] 96% | [4]; at 50.0 µM 91.1% | [5]; [8] 98% | [5]; at 50.0 µM 92.3% | [6]; [8] 97%
inactive: [1]; [7] 28% | [2]; [7] 29% | [3]; [7] 27% | [4]; [7] 24% | [5]; [7] 23% | [6]; [7] 28% | [6]; at 50.0 µM 18.9%

CCC1(O)c2ccccc2C(O)(CC)c2ccccc21 (stereo not given)
inactive: [1]; [7] 11% | [1]; [8] 28% | [2]; [7] 3% | [2]; [8] 40% | [3]; [7] 5% | [3]; [8] 53% | [3]; at 50.0 µM 23.4% | [4]; [7] 3% | [4]; [8] 21% | [5]; [7] 7% | [5]; [8] 54% | [6]; [7] 14% | [6]; [8] 68%
active: [1]; at 50.0 µM 74% | [2]; at 50.0 µM 89.6% | [4]; at 50.0 µM 96.5% | [5]; at 50.0 µM 97% | [6]; at 50.0 µM 97.7%

CCCNC(=O)c1cc2ccccc2cc1C(=O)OC
active: [1]; [8] 90% | [1]; at 50.0 µM 86% | [2]; [8] 90% | [2]; at 50.0 µM 88.5% | [3]; [8] 95% | [3]; at 50.0 µM 81.9% | [4]; [8] 74% | [4]; at 50.0 µM 81.1% | [5]; [8] 94% | [5]; at 50.0 µM 88.3% | [6]; [8] 94% | [6]; at 50.0 µM 86.2%
inactive: [1]; [7] 59% | [2]; [7] 48% | [3]; [7] 51% | [4]; [7] 49% | [5]; [7] 68% | [6]; [7] 65%

O=[N+]([O-])c1cc(C(F)(F)F)cc([N+](=O)[O-])c1CCl
active: [1]; [7] 100% | [1]; [8] 100% | [1]; at 50.0 µM 99.7% | [2]; [7] 100% | [2]; [8] 100% | [2]; at 50.0 µM 99.8% | [3]; [7] 100% | [3]; [8] 100% | [3]; at 50.0 µM 99.6% | [4]; [7] 100% | [4]; [8] 100% | [4]; at 50.0 µM 99.4% | [5]; [7] 100% | [5]; [8] 100% | [5]; at 50.0 µM 99.4% | [6]; [7] 100% | [6]; [8] 100% | [6]; at 50.0 µM 99.7%

O=C(c1ccc(Cl)cc1)c1ccc([N+](=O)[O-])cc1
inactive: [1]; [7] 13% | [1]; [8] -4% | [1]; at 50.0 µM 5.35% | [2]; [7] -4% | [2]; [8] 1% | [2]; at 50.0 µM -16.4% | [3]; [7] 4% | [3]; [8] -14% | [3]; at 50.0 µM 4.6% | [4]; [7] -3% | [4]; [8] 1% | [4]; at 50.0 µM -2.2% | [5]; [7] 3% | [5]; [8] 31% | [6]; [7] -3% | [6]; [8] 7% | [6]; at 50.0 µM 8.05%
active: [5]; at 50.0 µM 74.5%

CCCCCC(CN(C)C)C(=O)/C=C/c1ccc(Cl)cc1 (stereo not given)
inactive: [1]; [7] 21% | [2]; [7] -1% | [3]; [7] 6% | [4]; [7] -1% | [5]; [7] 5% | [6]; [7] 33%
active: [1]; [8] 99% | [1]; at 50.0 µM 99.2% | [2]; [8] 100% | [2]; at 50.0 µM 99.3% | [3]; [8] 99% | [3]; at 50.0 µM 99.3% | [4]; [8] 99% | [4]; at 50.0 µM 99.2% | [5]; [8] 98% | [5]; at 50.0 µM 99.3% | [6]; [8] 99% | [6]; at 50.0 µM 99.2%

C1=CC2OC1c1cc3ccccc3cc12
active: [1]; [8] 92% | [1]; at 50.0 µM 87.5% | [2]; [8] 98% | [2]; at 50.0 µM 96.5% | [3]; [8] 98% | [3]; at 50.0 µM 89.9% | [4]; [8] 98% | [4]; at 50.0 µM 95.6% | [5]; [8] 97% | [5]; at 50.0 µM 95% | [6]; [8] 97% | [6]; at 50.0 µM 95.2%
inactive: [1]; [7] 13% | [2]; [7] 11% | [3]; [7] 10% | [4]; [7] 23% | [5]; [7] 6% | [6]; [7] 34%
